Measured values as given in PubChem BioAssay (NCI).
The panel holds about 83,000 compounds, 20% with a hit somewhere; the sample as a whole holds those more often.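 The test compound was applied at a single concentration to cells in 96-well plates for 48 hours, and percent growth was recorded.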 The source made the active and inactive calls. The calls were made as follows: active = growth percent below 10; inactive = the rest.

System: UACC-257 melanoma
Assay: NCI-60 one-dose screen, 48 h (100 = growth as untreated, 0 = no growth, -100 = all killed)
Settings: 10 µM unless noted

Row | SMILES | growth
1 | O=C(Nc1ccccn1)[C@H](O)[C@@H](O)C(=O)N1CCOCC1 | 101% (inactive)
2 | CC(C)(C)N1CC(OC(N)=O)C1 | 4.43% (active)
3 | O=C(NC1CCOCC1)c1ccc2c(c1)CN(c1ncc(Cc3cccc(-n4cccn4)c3)s1)CC2 | 62.6% (inactive)
4 | CN1C[C@@H](c2ccc(Cl)cc2)[C@]2(NC(=S)N(c3ccc(F)c(Cl)c3)C2=O)[C@@]12C(=O)NC1C=CC(Cl)=C[C@H]12 (stereo partly specified) | 65% (inactive)
5 | CCCN1CCN(c2ccc3nc(-c4ccc5nc(-c6ccc(OCC)c(OCC)c6)[nH]c5c4)[nH]c3c2)CC1 | -29.7% (active)
6 | NC(=S)c1csc(CCNC(=O)c2ccccc2)n1 | 94.2% (inactive)
7 | CCN(CCO)CC(=O)c1cc(Cl)cc(Cl)c1Cl | 102% (inactive)
8 | C=CC(=O)Nc1cccc(C)c1Nc1cc(-c2cccnc2Cc2c(C)c(OC)cc(OC)c2C)ncn1 | 21.4% (inactive)
9 | N#Cc1c(NC(=O)c2ccccc2I)sc2c1CCCC2 | 60.7% (inactive)
10 | C#CC[C@H](N)C(=O)O | 101% [20 µM] (inactive)
11 | COc1ccc(-n2ncn(CCCCCCn3cnn(-c4ccc(OC)cc4)c3=O)c2=O)cc1 | 101% (inactive)
12 | CC(C)OC(=O)OCOP(=O)(OCOC(=O)OC(C)C)C1CCCN(O)C1=O (stereo unspecified) | 55.2% (inactive)
13 | O=C(/C=C/C12c3ccccc3C(c3ccccc31)C1C(=O)N(c3ccc(Cl)cc3)C(=O)C12)c1ccccn1 (stereo unspecified) | 2.58% (active)
14 | Cc1ccc(S(=O)(=O)N(CC[C@@H]2C[C@H]2c2cc3ccccc3o2)C(=O)NC2CCCCC2)cc1 | 108% (inactive)
15 | COc1cc2c(cc1OC)-c1ccc3cc4c(cc3c1N(CCCN1CCCCC1)C2)OCO4 | 64.3% (inactive)
16 | COc1cc2cc(Oc3ccc(NC(=O)Nc4cc(C(F)(F)F)cc(C(F)(F)F)c4)cc3)c(C)nc2cc1OCCN1CCCCC1 | -47.4% (active)
17 | CCN(CC)CCOC(=O)Nc1ccccc1Cl | 105% (inactive)
18 | COc1cc(CNC(=O)/C=C/C=C/c2ccc3c(c2)OCO3)ccc1OCc1cn(-c2ccc(Cl)c(Cl)c2)nn1 | -17.4% (active)
19 | N#C/C=C(\c1ccc([N+](=O)[O-])cc1)n1nnc2cc(Cl)c(Cl)cc21 | 45.6% (inactive)
20 | CNC(=O)c1c(NC(=O)c2ccc(C(C)(C)C)cc2)sc2c1CCC(=O)C2 | 16.8% (inactive)
21 | CCCCOc1ccc(NC(=O)n2nc(N=NN(C)C)c3ccc(Cl)cc32)cc1 | 125% (inactive)
22 | CC[C@@H](C[C@H](CCO)c1ccccc1)c1cc2ccccc2o1 | 96.9% (inactive)
23 | N=c1ccn2c(n1)OC1C(O)C(CO)OC12 (stereo unspecified) | 54.6% (inactive)
24 | Cc1cc(N2CCCCC2)nc(N(CCNc2ccnc3cc(Cl)ccc23)Cc2ccccn2)n1 | 66.9% (inactive)
25 | CCOc1ccc2nc(-c3cccc(OCC(=O)NC(C)C)c3)nc(Nc3ccc(-c4cn[nH]c4)cc3)c2c1 | -53.7% (active)
26 | C=C1C(=O)O[C@H]2[C@H]1CC/C(Cn1cc(CNCCc3c[nH]c4ccc(Cl)cc34)nn1)=C\CC[C@@]1(C)O[C@@H]21 | 53.4% (inactive)
27 | CS(=O)(=O)c1ccc(-c2nc3cc(Cl)ccc3n2CC(=O)N/N=C/c2ccc(Cl)cc2)cc1 | 67.7% (inactive)

System: M14 melanoma
Assay: as above
Settings: 10 µM unless noted

Row | SMILES | growth
28 | Nc1ccc(CCCCc2ccccc2)c(Cl)c1 | 103% (inactive)
29 | Nc1ccc(S(=O)(=O)Nc2ccsc2-c2nc(-c3ccccc3)no2)cc1 | 32.1% (inactive)
30 | C=C(CNCCc1ccc(O)cc1)[C@@H]1CC[C@]2(COC3CCCCO3)CC[C@]3(C)[C@H](CC[C@@H]4[C@@]5(C)CCC(NCCO)C(C)(C)[C@@H]5CC[C@]43C)[C@@H]12 (stereo partly specified) | -86.8% (active)
31 | OC(COc1cccc2ccccc12)CN1CCN(c2ccccc2)CC1 (stereo unspecified) | 86.8% (inactive)
32 | Cc1[nH]c(-c2nc3ccccc3[nH]2)c(C)c1C(=O)N1CCc2sccc2C1 | 94.6% (inactive)
33 | CC(C)n1nc(C#Cc2cccc(NC(=O)c3cccc(C(F)(F)F)c3)c2)c2c(N)ncnc21 | -44% (active)
34 | Cc1cc(NS(=O)(=O)c2ccccc2)c(OS(=O)(=O)c2ccccc2)cc1C | 96.8% (inactive)
35 | OCCCCc1nccc2c1[nH]c1ccccc12 | 102% (inactive)
36 | C=C(C)[C@@H]1CC[C@]2(CNCCO)CC[C@]3(C)[C@H](CC[C@@H]4[C@@]5(C)CCC(N)[C@@](C)(CO)[C@@H]5CC[C@]43C)[C@@H]12 (stereo partly specified) | -77% (active)
37 | OC(c1cccc(OCc2ccccc2)c1)c1nnc(-c2ccccc2)o1 (stereo unspecified) | 105% (inactive)
38 | Cl.[Pt].[c-]1ccccc1-c1ccccn1.c1ccc(P(c2ccccc2)C([PH+](c2ccccc2)c2ccccc2)[PH+](c2ccccc2)c2ccccc2)cc1 | 19.2% (inactive)
39 | COc1cc2c(c(OC)c1OC)C(=O)/C(=C/c1cc(C)c(O)c(C)c1)S2 | 28.8% (inactive)
40 | O=C(Nc1ccccn1)[C@H](O)[C@@H](O)C(=O)N1CCOCC1 | 103% (inactive)
41 | CC(C)(C)N1CC(OC(N)=O)C1 | 97.6% (inactive)
42 | O=C(NC1CCOCC1)c1ccc2c(c1)CN(c1ncc(Cc3cccc(-n4cccn4)c3)s1)CC2 | 64% (inactive)
43 | CN1C[C@@H](c2ccc(Cl)cc2)[C@]2(NC(=S)N(c3ccc(F)c(Cl)c3)C2=O)[C@@]12C(=O)NC1C=CC(Cl)=C[C@H]12 (stereo partly specified) | -31.2% (active)
44 | CCCN1CCN(c2ccc3nc(-c4ccc5nc(-c6ccc(OCC)c(OCC)c6)[nH]c5c4)[nH]c3c2)CC1 | -65.7% (active)
45 | NC(=S)c1csc(CCNC(=O)c2ccccc2)n1 | 110% (inactive)
46 | CCN(CCO)CC(=O)c1cc(Cl)cc(Cl)c1Cl | 99.2% (inactive)
47 | C=CC(=O)Nc1cccc(C)c1Nc1cc(-c2cccnc2Cc2c(C)c(OC)cc(OC)c2C)ncn1 | 53.4% (inactive)

Row | SMILES | growth
48 | N#Cc1c(NC(=O)c2ccccc2I)sc2c1CCCC2 | 16.3% (inactive)
49 | C#CC[C@H](N)C(=O)O | 100% [20 µM] (inactive)
50 | COc1ccc(-n2ncn(CCCCCCn3cnn(-c4ccc(OC)cc4)c3=O)c2=O)cc1 | 97.5% (inactive)
51 | CC(C)OC(=O)OCOP(=O)(OCOC(=O)OC(C)C)C1CCCN(O)C1=O (stereo unspecified) | 44.4% (inactive)
52 | O=C(/C=C/C12c3ccccc3C(c3ccccc31)C1C(=O)N(c3ccc(Cl)cc3)C(=O)C12)c1ccccn1 (stereo unspecified) | -1.41% (active)
53 | Cc1ccc(S(=O)(=O)N(CC[C@@H]2C[C@H]2c2cc3ccccc3o2)C(=O)NC2CCCCC2)cc1 | 96.5% (inactive)
54 | COc1cc2c(cc1OC)-c1ccc3cc4c(cc3c1N(CCCN1CCCCC1)C2)OCO4 | 54% (inactive)
55 | COc1cc2cc(Oc3ccc(NC(=O)Nc4cc(C(F)(F)F)cc(C(F)(F)F)c4)cc3)c(C)nc2cc1OCCN1CCCCC1 | -79.6% (active)
56 | CCN(CC)CCOC(=O)Nc1ccccc1Cl | 86.1% (inactive)
57 | COc1cc(CNC(=O)/C=C/C=C/c2ccc3c(c2)OCO3)ccc1OCc1cn(-c2ccc(Cl)c(Cl)c2)nn1 | -30.4% (active)
58 | N#C/C=C(\c1ccc([N+](=O)[O-])cc1)n1nnc2cc(Cl)c(Cl)cc21 | 21.1% (inactive)
59 | CNC(=O)c1c(NC(=O)c2ccc(C(C)(C)C)cc2)sc2c1CCC(=O)C2 | 3.53% (active)
60 | CCCCOc1ccc(NC(=O)n2nc(N=NN(C)C)c3ccc(Cl)cc32)cc1 | 89.4% (inactive)
61 | CC[C@@H](C[C@H](CCO)c1ccccc1)c1cc2ccccc2o1 | 91.9% (inactive)
62 | N=c1ccn2c(n1)OC1C(O)C(CO)OC12 (stereo unspecified) | -25.5% (active)
63 | Cc1cc(N2CCCCC2)nc(N(CCNc2ccnc3cc(Cl)ccc23)Cc2ccccn2)n1 | 45% (inactive)
64 | CCOc1ccc2nc(-c3cccc(OCC(=O)NC(C)C)c3)nc(Nc3ccc(-c4cn[nH]c4)cc3)c2c1 | 11.6% (inactive)
65 | C=C1C(=O)O[C@H]2[C@H]1CC/C(Cn1cc(CNCCc3c[nH]c4ccc(Cl)cc34)nn1)=C\CC[C@@]1(C)O[C@@H]21 | 66.1% (inactive)
66 | CS(=O)(=O)c1ccc(-c2nc3cc(Cl)ccc3n2CC(=O)N/N=C/c2ccc(Cl)cc2)cc1 | 61.2% (inactive)
